Screening results (PubChem BioAssay)
CYP2C19 inhib – human CYP2C19 inhibition. P33261. CYP2C19 Supersomes, luciferin-H EGE luminescence, 30 min. inhibition, % at 5 µM. actives 21% (n = 96,000). AID 778;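 active means CYP2C19 inhibition above a set limit at 5 µM in the primary screen, cut at about 50% in these data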;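 further: plate controls were negative control wells for no effect and 2.5 mM tranylcypromine positive control for full effect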
CYP2C9 inhib – human CYP2C9 inhibition; P11712; CYP2C9 Supersomes, luciferin-H conversion, luminescence; inhibition, % at 5 µM; actives 20% (n = 96,000);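 active means blocking of liver enzyme CYP2C9 beyond about 50% at 5 µM, limit read from the data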
Target sequence (P11712 whole entry, looked up): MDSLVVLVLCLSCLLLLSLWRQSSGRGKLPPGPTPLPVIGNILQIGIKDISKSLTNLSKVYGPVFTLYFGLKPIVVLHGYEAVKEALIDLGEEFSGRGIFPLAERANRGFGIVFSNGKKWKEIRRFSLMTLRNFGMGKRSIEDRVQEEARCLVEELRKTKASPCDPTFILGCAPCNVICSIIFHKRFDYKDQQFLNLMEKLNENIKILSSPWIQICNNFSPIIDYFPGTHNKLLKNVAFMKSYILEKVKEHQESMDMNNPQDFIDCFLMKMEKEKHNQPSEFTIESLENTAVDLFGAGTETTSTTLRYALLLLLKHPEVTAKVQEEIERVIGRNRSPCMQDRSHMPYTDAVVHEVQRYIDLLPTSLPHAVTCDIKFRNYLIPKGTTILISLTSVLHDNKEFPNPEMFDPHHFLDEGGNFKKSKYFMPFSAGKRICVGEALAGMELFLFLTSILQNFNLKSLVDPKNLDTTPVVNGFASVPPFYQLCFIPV
Measles CPE – protection of cells from measles virus. protection (pct of control), % at 4 µM. actives 1.5% (n = 140,000). Measles virus-infected cells, CPE protection, absorbance; in the data active means protection mostly above about 24%, no sharp cut-off; inactive means mostly below about 26%
CYP2C19 act – activators of human cytochrome P450 2C19 | 96,000 tested, under 10 active | P33261 | activation factor at 5 µM | AID 1025 | recombinant CYP2C19, luciferin-H EGE luminescence; hits give high values; 0 = fully inhibited enzyme, 1 = untreated enzyme;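 active means activation factor of at least 2 at 5 µM in the primary screen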;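 further: 0 = wells with 2.5 mM tranylcypromine and 1 = vehicle-only wells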
CYP2C9 activ – increases human cytochrome P450 2C9 activity. recombinant CYP2C9, luciferin-H conversion, luminescence; hits give high values; factor 1 = untreated enzyme, 0 = blocked. activation factor at 5 µM. actives 1.4% (n = 96,000);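 active means activation factor of 2 or more for CYP2C9 at a 5 µM dose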;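 further: 0 = sulfaphenazole-blocked wells and 1 = vehicle-only wells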
* = called active by the depositor; / = no result shown. This is a sample that favours compounds with a hit; in the whole collection about 22% have one here.

SMILES	CYP2C19 inhib	CYP2C9 inhib	Measles CPE	CYP2C19 act	CYP2C9 activ
Cc1ccccc1C(=O)N1CCN(c2ccc([N+](=O)[O-])c(NCc3ccco3)c2)CC1	21	34	23	0.8	0.7
Nc1nnc(-c2ccccc2Cl)s1	15	-38	9	0.9	1.4
O=Cc1c(Sc2ccccc2)nc2ccccn2c1=O	72*	29	7	0.3	0.7
C=CCn1c(SCC(O)Cn2c3ccccc3c3ccccc32)nnc1-c1ccco1 (configuration not stated)	98*	90*	8	0	0.1
CSCCOC(=O)c1[nH]c2c(c1C)C(=O)CC(c1ccco1)C2 (configuration not stated)	5	52*	0	0.9	0.5
COc1ccc(CCNC(=O)CSc2nc3c(c(=O)n(C)c(=O)n3C)n2C)cc1OC	/	/	14	/	/
CC(C)CNC(=O)c1ccc(Cl)c(N)c1	/	/	8	/	/
Cc1nc(C)c(C(=O)NNS(=O)(=O)c2ccc([N+](=O)[O-])cc2)s1	/	/	26	/	/
CC(OC(=O)c1ccc(Cl)c(S(=O)(=O)N2CCc3ccccc32)c1)C(=O)Nc1ncc(Cl)cc1Cl (configuration not stated)	/	/	11	/	/
CC1CN(C(=O)Nc2ccccc2)c2ccccc2-[n+]2ccsc21 (configuration not stated)	/	/	12	/	/
O=C(COc1ccc(Br)cc1Cl)NC(=S)N1CCc2ccccc21	/	/	6	/	/
C#C[C@]1(O)CC[C@H]2[C@@H]3CCC4=C(CCC(=O)C4)[C@H]3CC[C@@]21C	/	/	22	/	/
COc1ccc(Cl)cc1NC(=O)C(C)OC(=O)c1ccc(NS(=O)(=O)c2ccc3[nH]c(=O)[nH]c3c2)cc1 (configuration not stated)	/	/	48*	/	/
COc1ccc(CNC(=O)Cn2cc(C(F)(F)F)ccc2=O)cc1	/	/	3	/	/
COc1cccc(N=c2oc3c(C)ncc(CO)c3cc2C(=O)Nc2ccccc2OC)c1	22	77*	13	0.8	0.2
Cc1nc(Oc2ccc(S(=O)(=O)N3CCOCC3)cc2Cl)c2c3c(sc2n1)CCCC3	/	/	14	/	/
CCC(C)(C)NC(=O)C(C)OC(=O)c1nsc(Cl)c1Cl (configuration not stated)	/	/	18	/	/
O=C(O)C1CC=CCC1C(=O)Nc1ccc2c(c1)OCCO2 (configuration not stated)	/	/	34	/	/
Cc1csc(N(C(=O)c2cccc(S(=O)(=O)N(C)C)c2)c2ccccc2)n1	11	0	2	0.9	1
O=C(Cn1cc(C(F)(F)F)ccc1=O)N1CCN(S(=O)(=O)c2ccccc2)CC1	-10	-23	2	1.1	1.2
CCOc1ccc(-n2cc(-c3ccccc3)c3c(SC(C)C(=O)OC)ncnc32)cc1 (configuration not stated)	/	/	19*	/	/
O=C1CCN(S(=O)(=O)c2ccccc2)C2CCCCC12 (configuration not stated)	94*	36	11	0.1	0.6
O=C(NC1CCCCC1)C1CCCN(c2nnnn2-c2ccccc2)C1 (configuration not stated)	55*	38	4	0.5	0.6
CC(C)(C)n1nnnc1C(c1cc2cc3c(cc2[nH]c1=O)OCO3)N1CCN(c2ccccc2)CC1 (configuration not stated)	2	39	2	1	0.6
Oc1c(C(Nc2ccccn2)c2ccccn2)ccc2cccnc12 (configuration not stated)	48	67*	/	0.5	0.3
SMILES	CYP2C19 inhib	CYP2C9 inhib	Measles CPE	CYP2C19 act	CYP2C9 activ
O=C(COC(=O)c1ccccc1OCc1ccc(Cl)cc1)NC1CC1	75*	62*	5	0.3	0.4
Cc1cc(C)c(S(=O)(=O)N2CCCCC2)c(C)c1-n1ncnn1	69*	-110	7	0.3	2.1*
CON/C=C(\C=Nc1ccc(Cl)cc1)c1ncc(C(F)(F)F)cc1Cl	-13	-7	5	1.1	1.1
COc1cccc(C(=O)N(Cc2cc3cc(C)ccc3[nH]c2=O)C(C)C)c1	11	-13	5	0.9	1.1
CCN1CCN(c2nc(-c3cccnc3)nc3ccccc23)CC1	-2	3	22	1	1
Cc1ccc(NC(=O)Cn2cccc2)c(C)c1	71*	0	5	0.3	1
CCOC(=O)c1c(C)n(C)c2ccc(OC(C)C(=O)OC)cc12 (configuration not stated)	51*	64*	16	0.5	0.4
COc1ccc(OC)c(S(=O)(=O)N(C)CC(=O)Nc2ccc3c(c2)OCO3)c1	83*	87*	29	0.2	0.1
COc1cccc(CNC(=O)C2CCCN(c3nc4ccccc4o3)C2)c1 (configuration not stated)	28	27	16	0.7	0.7
Cc1nc2ncnn2c(C)c1CCC(=O)NCCc1ccccc1	2	-55	100*	1	1.6
CCN(CCNC(=O)c1cccc(N2CCCC2=O)c1)c1ccccc1	89*	-10	10	0.1	1.1
Cc1oc2cc(OCc3cnn(-c4ccccc4)c3)ccc2c(=O)c1Oc1ccccc1F	/	/	30	/	/
O=C(Nc1ccc(Cl)c(Cl)c1)N1CC=CCC1	32	22	3	0.7	0.8
CC1CCCCN1C(=O)Cn1cc(C(=O)c2ccco2)c2ccccc21 (configuration not stated)	83*	68*	7	0.2	0.3
Cc1ccccc1CS(=O)(=O)c1cnc2ccccc2n1	93*	-129	6	0.1	2.3*
Cc1nc(SCC(=O)Nc2cc(Cl)ccc2[N+](=O)[O-])nc(C)c1C	/	/	12	/	/
CCOC(=O)C1=C(NC(=O)c2ccc(Br)o2)Nc2ccccc2N=C1	13	60*	20	0.9	0.4
C=CCOC(=O)C1=C(C)NC(SCC(=O)N(CC)CC)=C(C#N)C1c1ccccc1 (configuration not stated)	97*	90*	6	0	0.1
COc1ccc2nc(Nc3ccc4c(c3)OCO4)sc2c1	65*	21	7	0.3	0.8
CCN1C(=O)c2ccccc2S(=O)c2ccc(C(=O)NCCCN3CCCC3=O)cc21 (configuration not stated)	-14	14	13	1.1	0.9
CCCOc1c(OC)cccc1C1CC(=O)Nc2cc3c(cc21)OCCO3 (configuration not stated)	44	68*	21	0.6	0.3
O=S1(=O)NC(=NCc2ccccc2)c2ccccc21	60*	5	23	0.4	0.9
Cc1[nH]nc(Sc2ccccn2)c1[N+](=O)[O-]	/	/	19	/	/
O=C(c1cc2ccccc2oc1=O)N1CCN(c2ccccn2)CC1	77*	9	1	0.2	0.9
